High-throughput results as filed in PubChem.
Compounds with a hit are over-represented: about 2.6% of the library has one in this group of screens.
BaF3 tox: counter-screen for JAK2V617F inhibitors: parental Ba/F3 viability inhibitors; CellTiter-Glo ATP luminescence; inhibition, % at 5.6 µM; actives 1.1% (n = 220,000); AID 1486;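 active = inhibition above a per-campaign cutoff, the mean inhibition of all tested compounds plus 3 SD, cut at about 27% in these data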
GPR7 antagonist: antagonists of human GPR7 (neuropeptides B/W receptor 1) | GPR7-expressing cells, fluorescence antagonist assay | inhibition, % at 4.4 µM | actives 1.1% (n = 290,000) | AID 1861; in the data active = inhibition above about 16%, passing the limit was not always enough;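 also: cells stimulated with the agonist NPW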
Target sequence (P48145 whole entry, looked up): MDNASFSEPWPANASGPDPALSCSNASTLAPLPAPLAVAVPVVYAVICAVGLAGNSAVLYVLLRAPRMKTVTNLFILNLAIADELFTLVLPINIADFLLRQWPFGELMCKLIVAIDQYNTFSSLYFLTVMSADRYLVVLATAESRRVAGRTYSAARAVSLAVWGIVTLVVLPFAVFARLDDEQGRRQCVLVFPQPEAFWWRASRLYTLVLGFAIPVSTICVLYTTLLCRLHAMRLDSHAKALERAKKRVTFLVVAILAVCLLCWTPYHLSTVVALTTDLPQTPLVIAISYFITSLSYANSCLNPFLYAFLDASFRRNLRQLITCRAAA
IEC-6 cytotox: kills IEC-6 intestinal cells in KLF5 counter-screen; IEC-6 cytotoxicity, luminescence viability; inhibition, % at 5 µM; actives 0.78% (n = 290,000); in the data active = inhibition above about 22%
Ba/F3 V617F tox: reduce viability of Ba/F3 cells dependent on JAK2V617F | inhibition, % at 5.6 µM | Ba/F3 EpoR-JAK2V617F viability, ATP luminescence | actives 1.1% (n = 220,000);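 active = inhibition above the campaign mean plus 3 SD over all tested compounds, cut at about 24% in these data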;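 also: cytokine-independent growth of Ba/F3 cells driven by EpoR plus mutant JAK2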
DNA FID counter: displaces DNA intercalator in HCV helicase counter-screen; actives 0.17% (n = 290,000); inhibition, % at 7.9 µM; DNA fluorescent intercalator displacement, fluorescence; in the data active = inhibition above about 37%;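 also: higher means more ethidium bromide displaced from hairpin DNA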
KLF5 inhibitor: suppresses KLF5 promoter-driven expression; DLD-1 KLF5 promoter-luciferase reporter, luminescence; inhibition, % at 5 µM; actives 0.23% (n = 290,000);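 active = inhibition above a per-plate limit of that plate's mean compound inhibition plus 3 SD, cut at about 60% in these data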;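 also: higher means less KLF5 promoter-driven luciferase light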
Hits are given with their value; - = inactive; . = not tested or not shown.

SMILES | BaF3 tox | GPR7 antagonist | IEC-6 cytotox | Ba/F3 V617F tox | DNA FID counter | KLF5 inhibitor
CC(NC(=O)Nc1nnc(C(F)(F)F)s1)(C(F)(F)F)C(F)(F)F | 40 | - | - | 37 | - | -
O=C(Nc1cc(Cl)ccc1C(=O)O)c1ccc(CN2C(=O)c3ccccc3C2=O)cc1 | . | - | - | . | 39 | -
COc1ccc(-c2n(Cc3ccccc3)c3ccccc3[n+]2Cc2ccccc2)cc1 | 74 | 56 | - | 96 | - | -
CCCCCCCn1c2c(c(=N)c3ccccc31)CCC2 | 78 | 53 | 34 | 99 | - | -
CC1CCCN(CCCNC(=O)C2CCCN(c3ncnc4c3nc3n4CCCCC3)C2)C1 (configuration not stated) | . | - | - | . | - | -
CC1C/C(=C/c2ccncc2)C(=O)/C(=C/c2ccncc2)C1 (configuration not stated) | - | 24 | - | - | - | -
CC1CCN(c2ccccc2NC(=O)c2ccc([N+](=O)[O-])o2)CC1 | . | - | - | . | - | -
Cc1ccc(Cl)c(OCCCCN(C)Cc2ccccc2)c1 | - | - | - | - | - | -
CC(=O)c1ccc(NC(=O)CO/N=C(\C)c2cccs2)cc1 | - | 20 | - | - | - | -
Cc1cccc(OCc2n(CC(=O)OC3CC(C)CCC3C(C)C)c3ccccc3[n+]2C)c1 (configuration not stated) | 88 | 61 | - | 101 | - | -
NS(=O)(=O)c1ccc(CCNC(=O)NC2(C(F)(F)F)Oc3ccccc3O2)cc1 | 39 | - | - | 57 | - | -
O=[N+]([O-])c1cc(-n2cccc2)ccc1N1CCOCC1 | - | - | - | - | - | -
CCOC(=O)C1CCN(S(=O)(=O)c2c(C(=O)N3CCCCC3)c(C)n(C)c2C)CC1 | . | - | - | . | - | -
O=C(O)c1cc([N+](=O)[O-])ccc1N1CCCCC1 | - | - | - | - | - | -
CCOc1cc(/C=N/n2nnnc2N)ccc1OCc1c(C)no[n+]1[O-] | 97 | - | - | - | - | -
Cc1ccnc(NC(=O)c2ccc(Cl)c(NC(=O)c3ccccc3C)c2)c1 | . | - | - | . | - | -
CN1CCN(c2ccc(Nc3ccnc4cc(Cl)ccc34)cc2)CC1 | . | - | - | . | 82.9 | -
C=CCCC(=O)Nc1nc(C)c(-c2csc(Nc3cc(OC)ccc3OC)n2)s1 | 59 | - | - | 34 | - | -
COc1ccc(S(=O)(=O)N(C)C)cc1NC(=O)COC(=O)CC1CCCC1 | - | - | - | - | - | -
COc1ccc(CCn2c(-c3ccc(OC)cc3)nc3c(c(=O)c4ccccc4n3C)c2=O)cc1 | - | - | - | - | - | -
NC(=O)Cn1c(=O)n(-c2ccccc2)c(=O)c2oc3ccccc3c21 | - | - | - | - | - | -
NC1=NC2(CCCCC2)N=C(Nc2ccc(Br)cc2)N1 | - | - | - | - | - | -
CS(=O)(=O)c1ccc(Sc2nc3ccccc3s2)c([N+](=O)[O-])c1 | 45 | - | - | 66 | - | -
COc1ccc(N2CC(O)=C(c3nc4ccccc4s3)C2=N)cc1 | - | - | - | - | - | -
C/C(N)=C(/C#N)C(=O)CSc1nnnn1-c1ccc(C)cc1 | - | 15 | - | - | - | -
SMILES | BaF3 tox | GPR7 antagonist | IEC-6 cytotox | Ba/F3 V617F tox | DNA FID counter | KLF5 inhibitor
COc1ccc2c(c1)sc(=N)n2C | 69 | - | - | 58 | - | -
Cc1ccc(C2CC2/C(=N/O)c2ccc(F)cc2)cc1 (configuration not stated) | . | - | - | . | - | -
CC1(C(=O)NNC(=O)c2ccc(=O)oc2)CC1Br (configuration not stated) | 28.3 | - | - | - | - | -
COc1cc(OC)cc(C(=O)Nc2ccc(NC(=O)c3ccco3)c(Cl)c2)c1 | - | 25 | - | - | - | -
Cc1c(NC(=O)c2cc(-n3cnnc3)ccc2Cl)cccc1-c1nc2ccccc2s1 | - | - | - | - | - | -
COc1cc(/C=N/S(=O)(=O)CCc2ccccc2)ccc1O | - | - | - | - | - | -
O=C(NCc1cccs1)C1CCN(c2ccc(S(=O)(=O)N3CCOCC3)cc2Cl)CC1 | 78 | - | 76 | 73 | - | 74
Cc1ccc(C(=O)Nc2ncc([N+](=O)[O-])s2)cc1 | . | - | - | . | - | 87
Cc1ccc(C(=O)NCCSC(C)(C)C)cc1 | - | - | - | - | - | -
CCC(=O)N1CCc2cc(S(=O)(=O)NCCC(=O)N3CCN(c4cccc(OC)c4)CC3)ccc21 | . | - | - | . | - | -
CCN1CCN(C(=O)c2ccc(CS(=O)Cc3ccc(C)cc3)o2)CC1 (configuration not stated) | . | - | - | . | - | -
Clc1ccc(COc2cccc(CNCc3ccncc3)c2)cc1 | 38 | - | - | - | - | -
CC1CCN(c2nc(-c3cccnc3)nc3scc(-c4ccccc4)c23)CC1 | - | - | - | - | - | -
COc1ccc(NC(=O)c2cccnc2Nc2ccc(OC)cc2)cc1 | - | - | - | - | - | -
CC(Oc1ccccc1)C(=O)Nc1ccc(S(=O)(=O)N2CCOCC2)cc1 (configuration not stated) | - | - | - | - | - | -
CCOC(=O)N1CCC(N2CC34C=CC(O3)C(C(=O)Nc3ccc(C)cc3)C4C2=O)CC1 (configuration not stated) | - | - | - | - | - | -
CN1CCN(CC(=O)N2c3ccccc3C(C)(c3ccccc3)CC2(C)C)CC1 (configuration not stated) | - | - | - | 30 | - | -
CC(=O)OCCCN1C(=O)c2cccc3cc(Br)cc(c23)C1=O | . | - | - | . | - | -
O=S(=O)(NCC1CCCO1)c1cccc2nsnc12 (configuration not stated) | - | - | - | - | - | -
COc1cccc(N2CCN(c3ncnc4c3[nH]c3ccc(F)cc34)CC2C)c1 (configuration not stated) | 53 | 84 | 36 | 63 | - | -
COc1ccc(NC(=O)Nc2cccc(OC)c2)cc1 | - | - | - | - | - | -
Cc1cc(CNC(=O)CCc2nnc(CCCCc3ccccc3)o2)nn1C | - | - | - | - | - | -
Cn1c(SCC(=O)Nc2ccc(F)cc2)nnc1C1CC1 | . | - | - | . | - | -
C=C(C)CSc1nc2sc3c(c2c(=O)n1-c1ccc(C)cc1)CCN(C)C3 | . | - | - | . | - | -
ON/C=N/C(=S)Nc1ncc(C(F)(F)F)cc1Cl | 62 | - | - | 56 | - | -
COc1ccccc1N1CCN(C(=O)c2ccc(S(=O)(=O)N3CCCCCC3)cc2)CC1 | 94 | - | - | - | - | -
COc1ccc(C(CCNCc2ccc(N(C)C)cc2)c2ccccc2)cc1 (configuration not stated) | . | - | - | . | - | -
Cc1cc(C)cc(Oc2nc3ccccn3c(=O)c2/C=C(\C#N)C(=O)NC2CCS(=O)(=O)C2)c1 (configuration not stated) | - | - | - | - | - | -
